Measurements as given in PubChem BioAssay (NCATS).
Unmarked numbers belong to inactive results. Results filed as inconclusive are left out. Entries that show only a call come without a potency. Calls of active or inactive are those of the source. The call rests on the fitted dose curve; in most records, active means well fitted curve in the direction sought with a large enough effect; inconclusive means small, poorly fitted or top-dose-only effect, or another doubt; inactive means no such curve, though single readings can be large; an effect the other way counts as inactive or inconclusive.

Assays:
Furin (Homo sapiens) = Furin (Homo sapiens) (UniProt P09958); experiment: Furin counterscreen qHTS for Zika virus inhibitors (AID 1347149); further: nearly all actives have a fitted effect of over 70% in size; further: potency means the concentration at half of the fitted maximal effect;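 on activity change, negative = inhibition: purified recombinant full-length human furin enzyme at 5 nM; fluorescence gain from furin cutting a BOC-RVRR-AMC peptide substrate over 15 min; top concentration of the series differs between compounds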
Method in brief: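 Fluorogenic cleavage of BOC-RVRR-AMC (2 microM final, Km ~15 µM) was monitored (ex 340, em 450 nm) at 37C after 15 min RT preincubation of 5 nM furin with compounds in HEPES pH 7.0 buffer with CaCl2 and Triton X-100. Percent inhibition was fitted to a 4-parameter Hill curve.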

[1] = Confirmatory screen GU Rhodamine qHTS for Zika virus inhibitors qHTS (AID 1347157); further: nearly all actives have a fitted effect of over 70% in size
Method in brief: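 Buffer 10 mM Tris-HCl pH 8.0, 0.01% Tween 20. Unlinked protease 25 nM; compound preincubation 15 min, RT, protected from light. Substrate Rhod110, 1.5 microM; ~15% conversion in 15 min.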

[2] = Tertiary RLuc qRT-PCR qHTS assay for Zika virus inhibitors (AID 1347169); further: top concentration of the series differs between compounds; nearly all actives have a fitted effect of over 55% in size
Method in brief: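 Inhibition of ZIKV-RLuc replication in Vero cells, read as Renilla luminescence 1-1.5 hrs after live-cell substrate addition, following 48-72 hrs infection at MOI 1-2 in presence of compound.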

[3] = ZIKV-mCherry secondary qHTS for Zika virus inhibitors (AID 1347158); further: top concentration of the series differs between compounds
Method in brief: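 Vero, 5,000 cells/well, o/n 37 °C; cpd pin-transferred in DMSO; ZIKV-mCherry MOI 1, 48-72 h 37 °C; 32% PFA stock fix, Hoechst; imaged 10x DAPI/mCherry; mCherry+ threshold 450 RFU; % infection.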

[4] = tested on: Zika virus NS2B-NS3 protease (linked construct); experiment: 384 well plate NINDS Rhodamine confirmatory qHTS for Zika virus inhibitors (AID 1347164); further: nearly all actives have a fitted effect of over 65% in size; further: potency means the concentration at half of the fitted maximal effect; on activity change, negative = inhibition: top concentration of the series differs between compounds
Method in brief: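 Cleavage of Ac-LKRR-Rhodamine 110 (10 microM final) by linked protease (final 5, 30 or 60 nM) was followed as fluorescence at 485/538 nm after 25 min, room temperature, dark. Compounds preincubated ~15 min.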

[5] = Confirmation and Secondary Assay for Modulators of Hemoglobin Beta Chain Splicing at IVS2 654 locus (AID 910);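 further: HeLa cells stably carrying EGFP split by mutant beta-globin IVS2-654 intron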
Method in brief: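 HeLa cells stably expressing EGFP interrupted by β-globin IVS2-654 intron, seeded overnight in Opti-MEM/2% FCS, then treated 2 days at 37 °C. Restored splicing read as total peak GFP intensity per well by laser scanning cytometry (488 nm excitation, 500–520 nm emission); 500 nM antisense PNA as control.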

[6] = Confirmation and Secondary Assay for Modulators of Hemoglobin Beta Chain Splicing at IVS2 705 locus (AID 930);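 further: HeLa cells stably expressing the EGFP-705 splicing reporter; GFP fluorescence per well restored by corrected splicing of the IVS2-705 intron in EGFP; series mostly up to about 46 µM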
Method in brief: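 Splice-correction reporter: EGFP cDNA split by beta-globin intron 2 bearing the 705 mutation, stably in HeLa. Compound incubation 2 days, 37C; fluorescent objects 5-250 µm summed per well.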

[7] = biological target: Ubiquitin carboxyl-terminal hydrolase 1 (Homo sapiens) (UniProt O94782); experiment: Inhibitors of USP1/UAF1: Pilot qHTS (AID 504865);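 further: rhodamine fluorescence freed from ubiquitin-rhodamine substrate followed over time; top concentration of the series differs between compounds; nearly all actives have a fitted effect of over 35% in size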
Method in brief: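 Enzyme-free wells gave the negative control, while test wells held 1nM USP1/UAF1 preincubated with compound for 15 min at room temperature. Ub-Rho at 150nM final started the reaction, and fluorescence at 480/540 nm was recorded kinetically.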

[8] = tested on: Zika virus NS2B-NS3 protease (linked); experiment: 384 well plate NINDS AMC confirmatory qHTS for Zika virus inhibitors (AID 1347163); further: nearly all actives have a fitted effect of over 50% in size; further: potency means the concentration at half of the fitted maximal effect;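 on activity change, negative = inhibition: linked protease at 5 30 or 60 nM final depending on run; fluorescence of AMC released from Ac-VKTGKR-AMC peptide cleaved by the protease; top concentration of the series differs between compounds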
Method in brief: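 Linked NS2B-NS3 protease (final 5 nM, 30 nM or 60 nM) was preincubated with compounds (final up to 1 mM) for ~15 minutes. Ac-VKTGKR-AMC substrate (final 30 microM) then reacted for 25 minutes at room temperature in the dark. Fluorescence (ex 355/em 460 nm) was normalized to no-enzyme and no-inhibitor controls.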

[9] = biological target: Rap guanine nucleotide exchange factor 3 (Homo sapiens) (UniProt O95398); experiment: Confirmatory qHTS for antagonist of cAMP-regulated guanine nucleotide exchange factor 3 (EPAC1) (AID 1645880); further: nearly all actives have a fitted effect of over 55% in size
Method in brief: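 Nucleotide exchange uses 100 nM EPAC1, 250 nM RAP1B-BODIPY-GDP and 50 uM GDP, with compounds in a concentration-titration series. After 5 min at room temperature, fluorescence (480 nm ex/540 nm em) is read every 5 min for 30 min. Data are normalized to control ATA and DMSO.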

[10] = biological target: Rap guanine nucleotide exchange factor 3 (Homo sapiens) (UniProt O95398); experiment: Confirmatory qHTS for agonist of cAMP-regulated guanine nucleotide exchange factor 3 (EPAC1) (AID 1645881);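 further: EPAC1 catalysed release of BODIPY-GDP from Rap1B seen as fluorescence loss; nearly all actives have a fitted effect of over 75% in size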
[11] = biological target: Rap guanine nucleotide exchange factor 4 (Homo sapiens) (UniProt Q8WZA2); experiment: Confirmatory qHTS for agonist of cAMP-regulated guanine nucleotide exchange factor 4 (EPAC2) (AID 1645884);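 further: nucleotide exchange releases bodipy-GDP from Rap1 and this lowers its fluorescence; nearly all actives have a fitted effect of over 65% in size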
[12] = biological target: Rap guanine nucleotide exchange factor 4 (Homo sapiens) (UniProt Q8WZA2); experiment: Confirmatory qHTS for antagonist of cAMP-regulated guanine nucleotide exchange factor 4 (EPAC2) (AID 1645885); further: nearly all actives have a fitted effect of over 25% in size
[13] = biological target: Rap guanine nucleotide exchange factor 3 (Homo sapiens) (UniProt O95398); experiment: Counterscreen qHTS for antagonist of cAMP-regulated guanine nucleotide exchange factor 3 (EPAC1) (AID 1645888);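 further: fluorescence loss as bound BODIPY-GDP is released from Rap1B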
Method in brief: (§1)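 Rap1B–BODIPY-GDP (250 nM) with 50 uM GDP; compounds pin-transferred to 9.74 nM–152 uM final (activator) or from 7.32 nM upwards (inhibitor). Fluorescence Ex/Em 480/540 nm read at 5 and 30 min, then after adding cAMP or buffer, at room temperature.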

[14] = biological target: Rap guanine nucleotide exchange factor 3 (Homo sapiens) (UniProt O95398); experiment: Counterscreen qHTS for agonist of cAMP-regulated guanine nucleotide exchange factor 3 (EPAC1) (AID 1645889); further: nearly all actives have a fitted effect of over 40% in size
Method in brief: as §1

[15] = Confirmatory screen NINDS Rhodamine qHTS for Zika virus inhibitors (AID 1347161); further: nearly all actives have a fitted effect of over 60% in size; further: potency means the concentration at half of the fitted maximal effect;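 on activity change, negative = inhibition: purified Zika NS2B-NS3 protease with linked NS2B cofactor domain and Rhodamine110 peptide substrate; series mostly up to about 110 µM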
Method in brief: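 Aprotinin served as in-plate control. Conditions: 25 nM linked NS2B-NS3, pH 8.0 Tris buffer, titrated compounds, 15 min preincubation and 15 min reaction with 1.5 microM Rhod110 substrate at room temperature.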

[16] = biological target: Calcium and integrin-binding protein 1 (Homo sapiens) (UniProt Q99828); experiment: Primary qHTS for Identification of Calcium Integrin Binding Protein 1 (CIB1) Competitor (AID 1508620);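 further: GST tagged CIB1 binding a fluorescein labelled alphaIIb integrin peptide tracer; top concentration of the series differs between compounds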
Method in brief: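 Fluorescence polarization competition: GST-tagged CIB1 (1 uM final) preincubated with compound 15 min at room temperature, then FITC-labelled alphaIIb peptide (100 nM final) added. After 15 min at room temperature, polarization read at Ex 480/Em 540.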

Chain of Rap guanine nucleotide exchange factor 3 (Homo sapiens) (O95398 whole entry, looked up): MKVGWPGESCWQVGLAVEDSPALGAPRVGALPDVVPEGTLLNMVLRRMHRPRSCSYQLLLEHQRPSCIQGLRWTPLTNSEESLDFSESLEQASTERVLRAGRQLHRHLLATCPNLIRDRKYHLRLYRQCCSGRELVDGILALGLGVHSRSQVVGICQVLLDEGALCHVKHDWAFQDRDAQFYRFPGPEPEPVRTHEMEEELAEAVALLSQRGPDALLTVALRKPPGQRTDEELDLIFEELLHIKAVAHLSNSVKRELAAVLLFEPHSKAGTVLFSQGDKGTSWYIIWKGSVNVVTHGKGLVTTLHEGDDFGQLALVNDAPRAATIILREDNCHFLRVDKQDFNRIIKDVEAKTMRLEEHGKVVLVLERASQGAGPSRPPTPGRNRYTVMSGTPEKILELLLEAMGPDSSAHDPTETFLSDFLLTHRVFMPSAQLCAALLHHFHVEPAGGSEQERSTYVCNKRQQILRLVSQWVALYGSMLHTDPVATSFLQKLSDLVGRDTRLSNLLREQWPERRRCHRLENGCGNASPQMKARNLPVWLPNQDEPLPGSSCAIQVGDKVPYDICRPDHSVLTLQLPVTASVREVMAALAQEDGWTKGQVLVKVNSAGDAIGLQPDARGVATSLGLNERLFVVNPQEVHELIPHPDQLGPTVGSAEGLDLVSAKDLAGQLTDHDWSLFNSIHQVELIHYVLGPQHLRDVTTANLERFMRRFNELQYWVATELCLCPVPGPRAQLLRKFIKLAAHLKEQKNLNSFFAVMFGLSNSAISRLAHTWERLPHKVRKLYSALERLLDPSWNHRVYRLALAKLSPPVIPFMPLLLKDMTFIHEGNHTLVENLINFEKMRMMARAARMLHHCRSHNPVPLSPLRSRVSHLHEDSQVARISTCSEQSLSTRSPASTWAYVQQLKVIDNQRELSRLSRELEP
Chain of Furin (Homo sapiens) (P09958 whole entry, looked up): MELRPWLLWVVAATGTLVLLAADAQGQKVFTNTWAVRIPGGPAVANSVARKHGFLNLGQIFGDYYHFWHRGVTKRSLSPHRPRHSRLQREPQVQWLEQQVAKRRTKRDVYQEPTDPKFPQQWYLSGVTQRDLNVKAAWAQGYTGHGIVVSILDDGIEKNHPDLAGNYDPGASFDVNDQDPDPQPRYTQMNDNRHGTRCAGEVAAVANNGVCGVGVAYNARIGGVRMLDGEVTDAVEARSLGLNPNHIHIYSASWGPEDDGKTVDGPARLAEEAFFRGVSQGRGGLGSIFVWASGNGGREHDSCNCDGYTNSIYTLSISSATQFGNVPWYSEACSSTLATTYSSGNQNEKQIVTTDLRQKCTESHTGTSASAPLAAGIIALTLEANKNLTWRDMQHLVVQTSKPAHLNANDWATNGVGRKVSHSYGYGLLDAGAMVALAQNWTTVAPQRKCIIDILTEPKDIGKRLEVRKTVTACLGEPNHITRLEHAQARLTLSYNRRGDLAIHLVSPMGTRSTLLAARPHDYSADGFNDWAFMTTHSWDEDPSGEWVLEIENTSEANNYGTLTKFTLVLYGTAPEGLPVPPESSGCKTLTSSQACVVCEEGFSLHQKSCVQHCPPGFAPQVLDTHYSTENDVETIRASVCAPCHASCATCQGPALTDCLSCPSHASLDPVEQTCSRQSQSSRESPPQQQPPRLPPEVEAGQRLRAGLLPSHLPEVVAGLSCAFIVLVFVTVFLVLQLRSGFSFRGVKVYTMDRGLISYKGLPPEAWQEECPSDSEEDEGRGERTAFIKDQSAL
Chain of Calcium and integrin-binding protein 1 (Homo sapiens) (Q99828 whole entry, looked up): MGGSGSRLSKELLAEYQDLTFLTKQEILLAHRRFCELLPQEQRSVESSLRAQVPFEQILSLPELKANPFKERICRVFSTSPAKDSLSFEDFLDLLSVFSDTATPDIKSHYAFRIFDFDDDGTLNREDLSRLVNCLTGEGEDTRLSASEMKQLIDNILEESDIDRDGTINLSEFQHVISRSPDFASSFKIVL
Chain of Rap guanine nucleotide exchange factor 4 (Homo sapiens) (Q8WZA2 whole entry, looked up): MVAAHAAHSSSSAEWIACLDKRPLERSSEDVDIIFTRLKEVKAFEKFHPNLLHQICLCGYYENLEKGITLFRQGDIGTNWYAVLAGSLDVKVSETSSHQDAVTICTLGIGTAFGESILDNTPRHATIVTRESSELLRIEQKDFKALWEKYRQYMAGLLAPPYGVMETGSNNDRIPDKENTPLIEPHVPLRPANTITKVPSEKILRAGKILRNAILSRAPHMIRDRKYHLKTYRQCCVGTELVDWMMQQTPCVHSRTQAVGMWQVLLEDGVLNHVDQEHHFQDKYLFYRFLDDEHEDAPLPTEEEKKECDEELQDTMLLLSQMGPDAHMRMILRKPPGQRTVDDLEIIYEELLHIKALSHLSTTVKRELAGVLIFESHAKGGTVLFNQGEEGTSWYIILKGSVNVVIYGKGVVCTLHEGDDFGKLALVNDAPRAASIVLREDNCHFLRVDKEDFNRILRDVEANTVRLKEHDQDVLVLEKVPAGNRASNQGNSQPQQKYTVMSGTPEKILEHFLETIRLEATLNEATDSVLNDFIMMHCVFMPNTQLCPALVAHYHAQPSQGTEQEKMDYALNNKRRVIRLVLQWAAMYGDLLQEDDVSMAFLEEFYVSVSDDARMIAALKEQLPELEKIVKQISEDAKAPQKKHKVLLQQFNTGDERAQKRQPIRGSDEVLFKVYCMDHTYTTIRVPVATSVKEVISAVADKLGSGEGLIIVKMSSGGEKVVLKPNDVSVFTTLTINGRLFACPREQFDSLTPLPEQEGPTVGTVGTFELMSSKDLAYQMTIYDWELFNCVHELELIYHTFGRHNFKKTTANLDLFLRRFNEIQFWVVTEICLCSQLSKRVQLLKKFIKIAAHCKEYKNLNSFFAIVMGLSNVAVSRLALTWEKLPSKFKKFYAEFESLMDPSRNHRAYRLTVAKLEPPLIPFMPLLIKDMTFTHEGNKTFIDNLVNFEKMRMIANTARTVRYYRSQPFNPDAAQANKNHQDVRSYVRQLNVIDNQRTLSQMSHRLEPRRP
Chain of Ubiquitin carboxyl-terminal hydrolase 1 (Homo sapiens) (O94782 whole entry, looked up): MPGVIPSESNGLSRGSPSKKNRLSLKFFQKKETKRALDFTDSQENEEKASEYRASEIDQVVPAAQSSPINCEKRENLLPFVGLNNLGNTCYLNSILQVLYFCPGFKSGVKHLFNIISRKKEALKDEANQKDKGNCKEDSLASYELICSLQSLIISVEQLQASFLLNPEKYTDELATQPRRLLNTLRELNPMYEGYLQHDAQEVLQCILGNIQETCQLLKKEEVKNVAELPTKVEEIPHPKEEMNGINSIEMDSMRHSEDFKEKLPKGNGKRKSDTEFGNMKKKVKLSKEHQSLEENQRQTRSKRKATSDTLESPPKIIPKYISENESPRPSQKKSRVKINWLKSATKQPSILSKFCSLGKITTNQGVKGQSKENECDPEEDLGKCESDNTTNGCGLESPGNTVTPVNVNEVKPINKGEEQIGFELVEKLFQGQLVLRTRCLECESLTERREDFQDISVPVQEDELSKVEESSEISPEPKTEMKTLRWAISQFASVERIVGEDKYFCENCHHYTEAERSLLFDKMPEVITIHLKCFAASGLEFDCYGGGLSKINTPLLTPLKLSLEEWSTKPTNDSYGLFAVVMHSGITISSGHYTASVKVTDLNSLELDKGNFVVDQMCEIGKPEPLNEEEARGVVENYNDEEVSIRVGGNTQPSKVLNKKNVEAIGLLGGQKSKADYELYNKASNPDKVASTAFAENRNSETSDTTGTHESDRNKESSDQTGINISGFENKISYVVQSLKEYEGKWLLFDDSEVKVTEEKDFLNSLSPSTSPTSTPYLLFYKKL

CCCCc1nn2c(=O)cc(COC(=O)c3ccc(NC(=O)c4cccc(OC)c4)cc3)nc2s1
Potency (Furin (Homo sapiens)): 41.8 µM (active)
Potency [1]: inactive
Potency [2]: inactive

COc1ccc(/C=C(\C#N)c2nc(-c3cc4c(ccc5ccccc54)oc3=O)cs2)cc1O
Potency (Furin (Homo sapiens)): inactive
Potency [3]: inactive

CCOC(=O)c1ccc(NC(=O)Cn2nnc(-c3ccc(C(F)(F)F)cc3)n2)cc1
Potency (Furin (Homo sapiens)): inactive
Potency [1]: inactive
Potency [2]: inactive

COc1ccc(C(=O)Nc2cccc(C(=O)OCc3cc(=O)n4c5c(sc4n3)CCCC5)c2)cc1
Potency (Furin (Homo sapiens)): 66.3 µM (active)
Potency [1]: inactive
Potency [2]: inactive

O=C(O)COc1ccc(-c2nccc3c2C(=O)N(Cc2cccc(C(F)(F)F)c2)CC(COc2ccccc2)O3)cc1 (stereo not given)
Potency (Furin (Homo sapiens)): inactive
Potency [3]: inactive
Potency [4]: 39.8 µM (active)
Potency [2]: inactive

NC(Cc1cc(I)c(Oc2ccc(O)c(I)c2)c(I)c1)C(=O)O (stereo not given)
outcome [5]: inactive
outcome [6]: inactive
Potency [7]: inactive
Potency (Furin (Homo sapiens)): inactive
Potency [1]: inactive
Potency [2]: inactive

O=c1oc2ccc3ccccc3c2cc1-c1nnc(Nc2cccc(C(F)(F)F)c2)s1
Potency (Furin (Homo sapiens)): inactive
Potency [1]: inactive
Potency [2]: inactive

CCCCCCc1cc2cc(-c3cn4c(n3)sc3cc(OC)ccc34)c(=O)oc2cc1O
Potency (Furin (Homo sapiens)): inactive
Potency [3]: inactive
Potency [8]: inactive
Potency [4]: 35.5 µM (active)
Potency [2]: inactive
Potency [9]: inactive
outcome [10]: inactive
outcome [11]: inactive
activity change, negative = inhibition [12]: -6.89% [at 12.7 µM]
outcome [13]: inactive
Potency [14]: inactive

Fc1cc(C2=Nn3c(COc4ccc(Cl)cc4Cl)nnc3S/C2=C\c2ccc(-c3ccc(Cl)cc3)o2)c(Cl)cc1Cl
Potency (Furin (Homo sapiens)): inactive
Potency [3]: inactive
Potency [8]: 158 µM (active)
Potency [4]: inactive
Potency [2]: inactive

CC(NC(=O)C1CCN(S(=O)(=O)c2ccc3nc4c(c(C(=O)O)c3c2)CCCC4)CC1)c1ccccc1 (stereo not given)
Potency (Furin (Homo sapiens)): inactive
Potency [1]: inactive
Potency [2]: inactive

O=C(COc1ccccc1F)Nc1ccc(C(=O)OCc2cc(=O)n3nc(C4CC4)sc3n2)cc1
Potency (Furin (Homo sapiens)): inactive
Potency [1]: inactive
Potency [2]: inactive

O=C(COc1ccc(F)cc1)Nc1ccc(C(=O)OCc2cc(=O)n3nc(C4CC4)sc3n2)cc1
Potency (Furin (Homo sapiens)): inactive
Potency [1]: inactive
Potency [2]: inactive

O=C(Nc1ccc(C(=O)OCc2cc(=O)n3c4c(sc3n2)CCCC4)cc1)c1ccc(Cl)cc1
Potency (Furin (Homo sapiens)): 46.9 µM (active)
Potency [1]: inactive
Potency [2]: inactive

CC(C)c1nn2c(=O)cc(COC(=O)c3ccc(NC(=O)c4ccccc4Cl)cc3)nc2s1
Potency (Furin (Homo sapiens)): inactive
Potency [1]: inactive
Potency [2]: inactive

Cc1cccc(C)c1-n1c(SCC(=O)Nc2ccc(C(=O)O)cc2)nnc1-c1cccc([S+](=O)([O-])N2CCCC2)c1
Potency (Furin (Homo sapiens)): inactive
Potency [3]: inactive
Potency [8]: 70.8 µM (active)
Potency [4]: 89.1 µM (active)
Potency [2]: inactive

O=C(OCC#CCSc1nnc(-c2cccc3ccccc23)o1)c1ccc(OC(F)F)cc1
Potency (Furin (Homo sapiens)): 41.8 µM (active)
Potency [1]: inactive
Potency [15]: inactive
outcome [16]: inactive

O=C(O)COc1ccccc1C1Nc2ccccc2-c2nnc(SCc3ccc(Cl)cc3)nc2O1 (stereo not given)
Potency (Furin (Homo sapiens)): inactive
Potency [3]: inactive
Potency [8]: 316 µM (active)
Potency [4]: 224 µM (active)
Potency [2]: inactive

O=C(Nc1ccc(C(=O)OCc2cc(=O)n3c4c(sc3n2)CCCC4)cc1)c1ccc(F)cc1
Potency (Furin (Homo sapiens)): 66.3 µM (active)
Potency [3]: inactive
Potency [8]: inactive

O=C(Nc1cccc(C(=O)OCc2cc(=O)n3nc(C4CC4)sc3n2)c1)c1ccc(F)cc1
Potency (Furin (Homo sapiens)): inactive
Potency [3]: inactive
Potency [15]: 31.6 µM (active)
Potency [8]: 89.1 µM (active)
Potency [2]: inactive

CCOC(=O)c1cccc(NC(=O)CSc2ncc3c(n2)-c2ccc(Cl)cc2N(Cc2ccccc2)S3(=O)=O)c1
Potency (Furin (Homo sapiens)): inactive
Potency [3]: inactive
Potency [15]: 44.7 µM (active)
Potency [8]: inactive

O=C(OCC#CCSc1nnc(-c2cccc3ccccc23)o1)c1sc(Cl)c(Cl)c1Cl
Potency (Furin (Homo sapiens)): 14.8 µM (active)
Potency [1]: inactive
Potency [2]: inactive
outcome [16]: inactive

CC(C)c1ccc(NC(=O)c2ccc3oc(=O)c(S(=O)(=O)c4ccc(F)cc4)cc3c2)cc1
Potency (Furin (Homo sapiens)): inactive
Potency [3]: inactive
Potency [15]: 56.2 µM (active)
Potency [8]: inactive

O=C(/C=C/c1ccc(C(F)(F)F)cc1)OC(C(=O)NC1CC1)c1ccccc1 (stereo not given)
Potency (Furin (Homo sapiens)): inactive
Potency [1]: inactive
Potency [2]: inactive

O=C(OCC#CCSc1nnc(-c2cc3ccccc3cc2O)o1)c1ccc(F)cc1
Potency (Furin (Homo sapiens)): 83.5 µM (active)
Potency [1]: inactive
Potency [15]: inactive
outcome [16]: inactive

COCCOC(=O)c1c(C)n(S(=O)(=O)c2ccc(C)cc2)c2ccc(NS(=O)(=O)c3ccc(C)cc3)cc12
Potency (Furin (Homo sapiens)): inactive
Potency [1]: inactive
Potency [2]: inactive

CCOc1ccc(C(=O)Nc2ccccc2C(=O)OCc2cc(=O)n3nc(C4CC4)sc3n2)cc1
Potency (Furin (Homo sapiens)): inactive
Potency [1]: inactive
Potency [2]: inactive

CCOc1ccc(S(=O)(=O)Nc2cc3c(C(=O)OCc4ccccc4)c(C)oc3c3ccccc23)cc1
Potency (Furin (Homo sapiens)): inactive
Potency [3]: inactive
Potency [4]: 316 µM (active)
